Data: the supplement of paper PMC7530171
Where a name gives a salt, the structure may show the parent alone. ± gives the standard deviation.

Experiments:
THP-1 = THP-1 cell loss relative to DMSO control; higher = more host cell loss (toxicity); extreme values may be limits of the assay; settings: 10 µM; 4 days; infection: M. tuberculosis H37Rv
Protocol: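 OICR kinase inhibitor library screened in duplicate at 10 uM against M. tuberculosis-infected THP-1 macrophages, 4 days at 37 C. THP-1 cell loss (cytotoxicity or loss of adherence) was quantified from Hoechst-stained nuclei counts by high-content imaging and normalised to the 1% DMSO control; 100 = complete loss of host cells.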

[1] = test system: THP-1 macrophages infected with Mycobacterium tuberculosis H37Rv; assay: intracellular M.tb growth inhibition relative to DMSO (0) and 4 uM bedaquiline (100); higher = stronger inhibition of intracellular bacterial growth; settings: 10 µM; 4 days
Protocol: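 OICR kinase inhibitor library screened in duplicate at 10 uM against THP-1 macrophages (PMA-differentiated) infected with M. tuberculosis H37Rv-pTEC27 (tdTomato RFP), 4 days at 37 C. Rows with complete host cell loss (placeholder inhibition 0, cell loss 100) were removed.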

Compound	THP-1 cell loss (THP-1) [%]	intracellular M.tb growth inhibition [1] [%]
CC(=O)c1ccc(N2CCOCC2)cc1O	16.46 ± 0.081	-148 ± 170
CN1CCN(CCOc2cc(OC3CCOCC3)c3c(Nc4c(Cl)ccc5c4OCO5)ncnc3c2)CC1	20.5 ± 7	44.4 ± 16
COc1cc2ncnc(Nc3ccc(O)c(Br)c3)c2cc1OC		13.5 ± 42
Cc1cc(Nc2nc(N[C@@H](C)c3ccc(F)cc3)c(C#N)cc2F)n[nH]1		-124 ± 150
CS(=O)(=O)CCNCc1nc(-c2ccc3ncnc(Nc4ccc(OCc5cccc(F)c5)c(Cl)c4)c3c2)cs1	37.5 ± 15	37.8 ± 12
Nc1ccc(C(=O)Nc2cccc(-c3nc(N4CCOCC4)c4oc5ncccc5c4n3)c2)cn1		17.6 ± 65
NC(=O)c1ccc(N(C(N)=O)c2c(F)cccc2F)nc1-c1ccc(F)cc1F		-1.77 ± 10
CCCS(=O)(=O)Nc1ccc(F)c(C(=O)c2c[nH]c3ncc(Cl)cc23)c1F		30.7 ± 35
COc1cc2ncnc(Nc3ccc(Cl)cc3F)c2cc1OC		48.4 ± 20
COc1cc(Oc2ccnc3cc(OC)c(OC)cc23)ccc1NC(=O)NC(C)c1nccs1 (racemic)		-40.9 ± 140
COc1ccc(CNC(=O)Nc2ncc([N+](=O)[O-])s2)cc1		20.1 ± 28
Nc1cc(N)c(N)cc1N [FAK Inhibitor 14]	11.9 ± 4	6.73 ± 56
CC(=O)c1c(C)c2cnc(Nc3ccc(N4CCNCC4)cn3)nc2n(C2CCCC2)c1=O	30.5 ± 8.2	-126 ± 210
COc1cc2c(Oc3ccc4[nH]c(C)cc4c3F)ncnc2cc1OCCCN1CCCC1 [Cediranib]	91.7 ± 12	6.57 ± 9.3
O=S(=O)(c1cccc2c(Cl)cccc12)N1CCCNCC1 [ML 9 hydrochloride]		-14 ± 4.8
C[C@]1(O)C[C@@H](c2nc(-c3ccc4ccc(-c5ccccc5)nc4c3)c3c(N)nccn32)C1	38.5 ± 4	39.2 ± 24
Cc1cc(C=C2C(=O)C=CC2=O)cc(C)c1O	1.15 ± 1.6	-63.7 ± 80

Compound	THP-1 cell loss (THP-1) [%]	intracellular M.tb growth inhibition [1] [%]
CN1CCC(Nc2ncc3ncnc(Nc4ccc(F)c(Cl)c4)c3n2)CC1 [BIBX 1382 dihydrochloride]	17.8 ± 14	64.2 ± 13
COc1cc(OC)c(C=C2C(=O)Nc3ccccc32)c(OC)c1		4.9 ± 6.5
C#Cc1cccc(Nc2ncnc3cc(OCCOC)c(OCCOC)cc23)c1 [Erlotinib HCl]	5.26 ± 7.4	-17.4 ± 52
COc1cc(SC)ccc1C(=O)N1CCC(Cc2ccccc2)CC1		41.8 ± 12
CCN1/C(=C/C(C)=O)Sc2ccc(OC)cc21	12.5 ± 2.4	-98.4 ± 120
O=C(Nc1cccc(Cl)c1)Nc1ncc(CCNc2ncnc3ccsc23)s1		-53.6 ± 76
CCc1nc(-c2cccc(C)c2)c(-c2ccnc(NC(=O)c3ccccc3)c2)s1		0.0588 ± 120
COc1ccc(-c2ccc3c(N4CCOCC4)nc(N4C[C@@H](C)O[C@@H](C)C4)nc3n2)cc1CO	53.5 ± 18	-282 ± 370
Cc1cc2c(F)c(Oc3ncnn4cc(OC[C@@H](C)O)c(C)c34)ccc2[nH]1 [Brivanib]	25.4 ± 0.91	-66.6 ± 160
Cc1cnc(-c2cnc(NCCNc3ccc(C#N)cn3)nc2-c2ccc(Cl)cc2Cl)[nH]1	13.7 ± 5	7.29 ± 24
Cc1cc(Nc2cc(N3CCN(C)CC3)nc(Sc3ccc(NC(=O)C4CC4)cc3)n2)n[nH]1	22.3 ± 16	-6.87 ± 4.6
COc1cc2ncnc(Nc3ccc(O)cc3)c2cc1OC [Janex-1]	10.7 ± 0.54	-138 ± 210
C[C@@H](Oc1cc(-c2cnn(C3CCNCC3)c2)cnc1N)c1c(Cl)ccc(F)c1Cl	33.8 ± 9.9	-114 ± 120
COc1cc2ncnc(Nc3ccc(F)c(Cl)c3)c2cc1OCCCN1CCOCC1 [Gefitinib]	12.5 ± 5.5	54.4 ± 28
N#Cc1c(-c2ccccc2)cc(-c2cc(Br)ccc2O)[nH]c1=O	8.6 ± 8.9	19.8 ± 17
CNc1cc2c(Nc3cccc(Br)c3)ncnc2cn1	78.2 ± 5.8	30.2 ± 36
